Compound activity deposited in PubChem by several laboratories.
In the library only some 4% were active in any assay of this set; here they are far more common.
GDH-TPI inh: counter-screen for M. tuberculosis FBA inhibitors: GDH-TPI coupled enzymes; GDH-TPI coupled enzyme counterscreen, NADH absorbance; inhibition, % at 4.8 µM; actives 1.2% (n = 360,000); AID 588335; in the data active = inhibition above about 30%;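 also: 0% = DMSO wells and 100% = wells lacking the enzyme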
Mtb UGM inh: blocks M. tuberculosis UGM enzyme. inhibition, % at 10 µM. P9WIQ1. actives 0.06% (n = 320,000). purified UGM, fluorescence polarization probe displacement; in the data active = inhibition above about 10%, passing the limit was not always enough
Rv3671c protease: inhibits the M. tuberculosis serine protease Rv3671c; AID 2606; inhibition, % at 5.96 µM; actives 0.048% (n = 320,000); P9WHR9; in the data active = inhibition above about 38%;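 also: extracellular domain of Rv3671c used as enzyme; 0% = enzyme with DMSO and 100% = no enzyme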
Mtb betalactam: beta-lactam sensitization of Mtb H37Rv | M. tuberculosis H37Rv growth with meropenem, percent inhibition | actives 0.27% (n = 330,000) | AID 434955 | inhibition, % at 25 µM; call rule not given here;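 also: growth measured after seven days incubation then overnight dye step; 0% = bacteria only wells and 100% = bacteria with antibiotic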
RecA splice inh: Mtb RecA intein splicing inhibition | P9WHJ3 | actives 0.75% (n = 290,000) | inhibition, % (no concentration beside the values) | cell-free RecA intein splicing, fluorescence; in the data active = inhibition above about 30%;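 also: 0% = vehicle wells and 100% = reference inhibitor control wells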
Target sequence (P9WHJ3 whole entry, looked up, canonical isoform): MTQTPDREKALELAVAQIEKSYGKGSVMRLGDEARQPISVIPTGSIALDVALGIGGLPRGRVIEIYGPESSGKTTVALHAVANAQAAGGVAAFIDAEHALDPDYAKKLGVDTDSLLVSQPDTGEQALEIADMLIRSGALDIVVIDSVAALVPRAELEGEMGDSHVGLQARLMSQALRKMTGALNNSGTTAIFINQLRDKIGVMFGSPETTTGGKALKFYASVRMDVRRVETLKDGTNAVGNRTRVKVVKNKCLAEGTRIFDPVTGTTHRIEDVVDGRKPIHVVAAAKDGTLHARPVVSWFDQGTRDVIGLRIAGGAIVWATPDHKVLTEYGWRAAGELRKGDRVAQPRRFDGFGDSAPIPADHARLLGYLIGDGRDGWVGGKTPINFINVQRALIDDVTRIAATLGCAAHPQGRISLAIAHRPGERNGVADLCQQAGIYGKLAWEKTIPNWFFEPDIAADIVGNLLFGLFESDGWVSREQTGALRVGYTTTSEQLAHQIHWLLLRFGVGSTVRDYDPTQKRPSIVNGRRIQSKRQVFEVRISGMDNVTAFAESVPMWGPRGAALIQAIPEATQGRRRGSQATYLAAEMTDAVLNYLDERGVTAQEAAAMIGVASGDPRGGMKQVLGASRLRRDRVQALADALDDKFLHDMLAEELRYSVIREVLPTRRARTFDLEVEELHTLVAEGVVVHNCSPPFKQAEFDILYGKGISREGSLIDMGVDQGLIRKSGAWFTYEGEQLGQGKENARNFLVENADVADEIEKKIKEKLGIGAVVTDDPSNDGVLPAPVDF
FBA Mtb inh: inhibits M. tuberculosis FBA enzyme. purified M. tuberculosis FBA, fluorescence read-out. inhibition, % at 1 µM. P9WQA3. actives 2.3% (n = 360,000); in the data active = inhibition above about 27%;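 also: 0% = vehicle and 100% = reference inhibitor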
The depositor's hits bear a star; i = inactive; ? = inconclusive; · = no result shown; + = active, no number.

SMILES | GDH-TPI inh | Mtb UGM inh | Rv3671c protease | Mtb betalactam | RecA splice inh | FBA Mtb inh
C[C@@H]1CN([C@@H](C)CO)S(=O)(=O)c2ccc(C#CC(C)(C)O)cc2O[C@H]1CN(C)C(=O)C1CCCCC1 | -2 | · | · | · | · | 1
Cc1nc(N)sc1C(=O)N/N=C/c1c[nH]c2ccccc12 | 56* | 0 | -4 | 18 | -3 | -2
COc1ccc(C(=O)N2CCN(C(=O)Cc3ccccc3)CC2)cc1OC | 0 | -3 | 0 | 5 | 2 | 1
Cc1cccc(Nc2nnc(SCC(O)=C(C#N)c3nc4ccccc4[nH]3)s2)c1 | 24 | · | · | · | · | 4
COc1ccc(Nc2nnc(SCC(=O)c3cc4ccccc4o3)s2)cc1 | 37* | 1 | -34 | -6 | -6 | 3
C=CCn1c(=O)[nH]c2cc(C(=O)N3CCN(c4ccc(C(C)=O)cc4)CC3)ccc2c1=O | 36* | 1 | -4 | 3 | 2 | -1
N#Cc1ccc(C=NN2CCCCCC2)cc1 | 41* | · | · | · | · | 1
Cc1ccc(C)c(NC(=O)CCCCCN2C(=O)[C@@H]3Cc4ccccc4CN3C2=O)c1 | 4 | 0 | 0 | 1 | -4 | -4
CCS(=O)(=O)C1=NN2C(=N)/C(=C\c3ccc(OC(=O)c4ccco4)cc3)C(=O)N=C2S1 | 22 | 0 | 1 | 80 | 33* | 1
NC(=O)C(=O)N/N=C/c1c[nH]c2ccc(Br)cc12 | 19 | 0 | -5 | -1 | · | 0
COc1ccc(/C=C2\Oc3cc(OC(=O)N4CCOCC4)ccc3C2=O)c(OC)c1 | 31* | 3 | -7 | 2 | -7 | -4
CCN(CC)S(=O)(=O)c1ccc(N=N/C(C(C)=O)=C(/C)O)cc1 | 40* | -1 | -8 | -2 | -4 | -1
CCOC(=O)C1CCC(C(=O)OCC)N1c1ccc(C=O)cc1 (centres undefined) | 33* | · | · | · | · | 2
CCOC(=O)C(=CNc1cc(C(F)(F)F)ccc1N1CCOCC1)C(=O)OCC | 32* | 0 | 1 | 22 | 0 | 0
O=C(c1cc(-c2cccs2)nc2ccccc12)N1CCN(c2ccccc2)CC1 | 6 | -1 | 7 | 24 | 7 | 3
COc1ccc(-c2cc(-c3ccccc3)c(C#N)c(=S)[nH]2)cc1 | 0 | 1 | -9 | -1 | 5 | 1
Cc1ccsc1/C=N/Nc1nc(Cl)c(Cl)cc1Cl | 15 | 0 | -1 | -7 | -2 | 1
CC1(C)Cc2c(C#N)c(N3CCCC3)nc(-c3ccco3)c2CO1 | 8 | -1 | 9 | -1 | -36 | 6
CCc1ccc(NC(=O)c2cnc3scc(C)n3c2=O)cc1 | 10 | 3 | 0 | -10 | -3 | -2
O=C(NC1CC1)C1=C[C@@H](c2ccc(C(F)(F)F)cc2)C[C@@H](OCc2ccc(CO)cc2)O1 | -4 | -1 | -6 | -5 | 1 | -1
O=C(COc1ccc2c3c(c(=O)oc2c1)CCC3)N[C@@H](CSCc1ccccc1)C(=O)O | 12 | 0 | 4 | -8 | 0 | 10
O=C(Nc1nc2cc3c(cc2s1)OCO3)C1CC1 | 4 | -1 | 3 | -4 | 0 | 2
CC(=O)Nc1ccc(NC(=O)N2CCOCC2)cc1 | 14 | · | · | · | · | 1
Cc1ccc(OCC(=O)N/N=C\c2c(C)n(C)c3ccccc23)c([N+](=O)[O-])c1 | 31* | 0 | 8 | ? | -1 | 2
COc1ccc(/C=C/C(=O)N2CCN(c3ccccn3)CC2)cc1OC | 39* | -4 | -1 | 0 | -2 | -3
SMILES | GDH-TPI inh | Mtb UGM inh | Rv3671c protease | Mtb betalactam | RecA splice inh | FBA Mtb inh
CC(=O)Cc1nsc(NC(=O)c2ccc(-c3ccccc3Cl)o2)n1 | 33* | 1 | -18 | ? | 1 | 4
O=C(NCc1ccccn1)c1ccc(=O)oc1 | 38* | 0 | 0 | -2 | -1 | 8
O=C(N/N=C/c1ccc2c(c1)OCO2)c1ccccn1 | 41* | 0 | -5 | 95 | -2 | -2
CCN(CC)C(=O)CSc1nnc(COc2ccc(OC)cc2)n1N | 1 | 1 | -5 | -1 | -4 | -1
O=C1C=CN2CCOCC2C1 (centres undefined) | 14 | -3 | -2 | 4 | · | 1
CN(NC1OC(=O)c2ccccc21)c1ccc(Cl)cc1[N+](=O)[O-] (centres undefined) | 39* | 1 | -2 | 0 | 0 | -3
COC(=O)Cn1c(=NC(=O)C(C)(C)C)sc2c(C)cc(C)cc21 | 2 | 1 | 6 | 1 | -1 | 5
Cc1ccc(CNC(=O)C2CCCN(S(=O)(=O)c3c(C)noc3/C=C/N(C)C)C2)cc1 (centres undefined) | 52* | 1 | -8 | -4 | 0 | 2
Cc1cnc(C(=O)NC2CCSc3ccccc32)cn1 (centres undefined) | 2 | 2 | -6 | -5 | -9 | 6
O=C(Nc1ccc(C(=O)O)cc1)/C(=C\c1ccco1)NC(=O)c1ccc(Br)o1 | 24 | 1 | 3 | 1 | -1 | 0
O=C(Nc1ccc(C(=O)O)cc1)/C(=C\C=C\c1ccccc1)NC(=O)c1ccccc1Cl | 56* | -1 | -12 | 11 | 1 | -4
CCN(Cc1ccc(N(C)C)cc1)C(C)C(=O)Nc1ccc(S(=O)(=O)N2CCCC2)cc1 (centres undefined) | 1 | 1 | 1 | -7 | · | 0
O=C1COc2ccc(C(=O)COC(=O)c3c(F)cccc3Cl)cc2N1 | 2 | 0 | 0 | -5 | · | -1
CCCCN(CCCC)CCn1cnc2c([nH]c3ccc(OC)cc32)c1=O | 15 | 1 | 0 | 6 | -1 | 19
CC(C)(C)C(=O)N1N=C(c2ccc(NS(C)(=O)=O)cc2)CC1c1cccs1 (centres undefined) | 18 | -1 | -7 | 5 | 5 | 112*
CC(C)C(=O)Nc1nc2cc3c(cc2s1)OCO3 | 9 | 1 | 0 | -10 | 0 | -3
CCOc1ccccc1N1CCN(Cc2cn[nH]c2-c2ccc(F)cc2)CC1 | 2 | 1 | -3 | -6 | 2 | 31*
O=c1c2[nH]cnc2n(-c2ccccc2)c(=O)n1Cc1ccccc1 | -1 | -2 | 3 | 1 | 1 | 2
COc1cc(O)c(C(CCN2CCCCC2)c2ccc(N(C)C)cc2)c(OC)c1 (centres undefined) | 1 | -3 | -3 | 0 | -3 | 0
O=C(CCCN1C(=O)/C(=C\c2ccccc2)SC1=S)Nc1ccc(O)cc1C(=O)O | 25 | 4 | -7 | -2 | 41* | 0
O=c1[nH]c2ccccc2nc1-c1ccc(Cl)cc1 | 38* | -3 | -4 | -5 | 2 | 24
Cc1ccc(S(=O)(=O)N2[C@@H](c3ccc(F)cc3)C(C(=O)O)=CC[C@H]2c2cccs2)cc1 | 7 | 1 | -2 | -5 | · | -2
CC(=O)c1ccc(Nc2nc(C(C)N)cs2)cc1 (centres undefined) | 31* | · | · | · | · | -5
COCCNC(=O)C(c1ccc(C)cc1)N(C(=O)C(=O)NC1CCCC1)c1ccc2c(c1)OCCO2 (centres undefined) | -9 | -1 | -3 | -1 | 2 | 0
COc1ccc(/C=N/NC(=O)c2[nH]c(C)c(C(=O)N/N=C/c3ccc(OC)cc3)c2C)cc1 | 100* | · | -3 | -2 | -5 | -3
O=C(N/N=C/c1ccc2c(c1)OCO2)c1ccc(Br)o1 | 47* | 4 | 0 | -5 | -1 | -2
NS(=O)(=O)c1ccc(N2C(=O)C(=O)/C(=C(/O)c3ccccc3)C2c2ccc(Cl)cc2)cc1 (centres undefined) | 39* | 6 | -1 | -8 | 2 | -3
C=CCSc1nc(N)c(C(=O)Nc2ccccc2)cc1C#N | 20 | 1 | -12 | 28 | 1 | -2
